Several values for one entry are separate records, joined by “and”; a condition that tells them apart may be missing. Equal entries are not always repeated. Records with an inconclusive call do not appear. Entries that show only a call come without a potency. A structure can be active in one record and inactive in another. Activity calls are given as the source filed them. Unless noted, calls follow the shape of the dose curve; as a rule, active = well fitted curve in the direction sought with a large enough effect in the repeat runs; inconclusive = weak or mixed curves; inactive = no such curve, though single readings can be large; an effect the other way counts as inactive or inconclusive.
Assays:
[1] = qHTS assay to identify small molecule agonists of the peroxisome proliferator-activated receptor delta (PPARd) signaling pathway - cell viability counter screen (AID 743211); also: nearly all actives have a fitted effect of over 55% in size; also: potency is read from the fitted curve at half-maximal effect
In short: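 PPARd-bla HEK293H cells (UAS-beta-lactamase reporter) were treated with compounds for 17 h at 37 C. Viability was then read in the same wells by CellTiter-Glo luminescence after 30 min at room temperature.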

[2] = qHTS assay to identify small molecule antagonists of the peroxisome proliferator-activated receptor delta (PPARd) signaling pathway - cell viability counter screen (AID 743213); also: nearly all actives have a fitted effect of over 50% in size; also: potency is read from the fitted curve at half-maximal effect
In short: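 Viability counter-screen, qHTS format: PPARd-bla HEK293H, L165041 300 nM final, 17 h compound exposure at 37 C, CellTiter-Glo luminescence after 30 min RT.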

[3] = molecular target: Peroxisome proliferator-activated receptor delta (Homo sapiens) (UniProt Q03181); assay: qHTS assay to identify small molecule antagonists of the peroxisome proliferator-activated receptor delta (PPARd) signaling pathway (AID 743215; active = well fitted inhibition curve with a large enough effect in the signal ratio in the repeat runs, not every such curve was filed as active; the % refers to the signal ratio;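 also: cells stimulated with agonist L165041 at 300 nM final during compound exposure; series mostly up to about 62 µM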)
In short: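 Inhibition of L165041-driven (300 nM final) PPARd signaling is scored in HEK293H UAS-bla cells. Exposure lasts 17 h at 37 C; beta-lactamase activity is then read by FRET substrate fluorescence after 2 h at room temperature.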

[4] = qHTS assay to identify small molecule agonists of the farnesoid-X-receptor (FXR) signaling pathway - cell viability counter screen (AID 743218); also: nearly all actives have a fitted effect of over 45% in size
In short: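 Cytotoxicity counter-screen run in parallel, same wells: FXR-UAS-bla HEK 293T cells dosed 16 h at 37 C, viability read by CellTiter-Glo luminescence after 30 min at room temperature.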

[5] = qHTS assay to identify small molecule agonists of the vitamin D receptor (VDR) signaling pathway - cell viability counter screen (AID 743224); also: nearly all actives have a fitted effect of over 50% in size; also: potency is read from the fitted curve at half-maximal effect
In short: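 Viability is measured in the same wells as the VDR-bla reporter assay: after 16 h compound treatment and 2 h substrate loading, CellTiter-Glo is added and luminescence read 30 min later.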

[6] = qHTS assay to identify small molecule antagonists of the vitamin D receptor (VDR) signaling pathway - cell viability counter screen (AID 743225); also: nearly all actives have a fitted effect of over 50% in size; also: potency is read from the fitted curve at half-maximal effect
In short: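 VDR-bla HEK 293T cells, 4 h pre-incubation at 37C, then compound plus 1-alpha,25-dihydroxyvitamin D3 (3 nM final) for 16 h. After the beta-lactamase FRET read, CellTiter-Glo was added to the same wells; luminescence after 30 min at room temperature.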

[7] = qHTS assay to identify small molecule agonists of the NFkB signaling pathway (AID 1159509; active = well fitted curve in the direction sought with a large enough effect in the signal ratio in the repeat runs, not every such curve was filed as active; the % refers to the signal ratio; also: series mostly up to about 61 µM)
In short: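 NFkB-bla ME-180 cells carry a beta-lactamase reporter under an NF-kB response element. They were plated overnight, then exposed to compounds for 5 h at 37 C. Read-out is LiveBLAzer FRET after 1.5 hr at room temperature (405 nm excitation; 460/530 nm emission).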

[8] = qHTS assay to identify small molecule agonists of the endoplasmic reticulum stress response signaling pathway (AID 1159516; active = well fitted activation curve with a large enough effect in the signal ratio in the repeat runs, not every such curve was filed as active; the % refers to the signal ratio)
In short: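 Tox21 10K library screened in quantitative HTS format on ESRE-bla HeLa cells, a beta-lactamase reporter under ER stress response element control; 5 hr treatment, FRET read.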

[9] = qHTS assay to identify small molecule agonists of the endoplasmic reticulum stress response signaling pathway - cell viability counter screen (AID 1159517; calls by dose curve; also: nearly all actives have a fitted effect of over 50% in size; also: potency is read from the fitted curve at half-maximal effect)
In short: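 CellTiter-Glo was added to wells already read for beta-lactamase FRET, and luminescence was recorded 30 min later. Cells: ESRE-bla HeLa, 1,500 per well, compound exposure 5 hr at 37 C.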

[10] = qHTS assay to identify small molecule antagonists of the retinoid-related orphan receptor gamma (ROR-gamma) signaling pathway - cell viability counter screen (AID 1159520); also: nearly all actives have a fitted effect of over 50% in size; also: potency is read from the fitted curve at half-maximal effect
In short: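 Tet-on ROR gamma CHO cells (1,000/well) were plated 4 hr, given compounds in DMSO for 2 hr at 37 C, then induced with 1 uM final doxycycline for 16 hr. Viability was read as ATP by CellTiter-Glo luminescence after 30 min.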

[11] = molecular target: Nuclear receptor ROR-gamma (Homo sapiens) (UniProt P51449); assay: qHTS assay to identify small molecule antagonists of the retinoid-related orphan receptor gamma (ROR-gamma) signaling pathway (AID 1159521; also: nearly all actives have a fitted effect of over 50% in size; also: potency is read from the fitted curve at half-maximal effect)
In short: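 Tet-on RORγ CHO cells carrying a ROR response element–luciferase reporter were pretreated with compounds for 2 h, then induced with 1 uM (final) doxycycline hyclate for 16 h at 37 C. Antagonism was read as decreased ONE-Glo luminescence.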

[12] = qHTS assay to identify small molecule agonists of the AP-1 signaling pathway - cell viability counter screen (AID 1159525; calls by dose curve; also: nearly all actives have a fitted effect of over 55% in size)
In short: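 ME-180 AP-1-bla, 2500 cells/well, Opti-MEM + 0.5% dialyzed FBS; overnight 37 °C; cpd 15-pt titration, 5 h 37 °C; CellTiter-Glo 30 min RT; luminescence read; normalised to TOAB and DMSO controls.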

[13] = qHTS assay to identify small molecule agonists of the AP-1 signaling pathway (AID 1159526; calls by dose curve)
[14] = molecular target: Peroxisome proliferator-activated receptor delta (Homo sapiens) (UniProt Q03181); assay: qHTS assay to identify small molecule agonists of the peroxisome proliferator-activated receptor delta (PPARd) signaling pathway (AID 743212; calls by dose curve)
In short: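 A PPARd-bla HEK293H line with beta-lactamase under an Upstream Activator Sequence is treated with compounds at 37 C. Substrate loading for 2 h at room temperature precedes the fluorescence measurement.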

[15] = molecular target: Vitamin D3 receptor (Homo sapiens) (UniProt P11473); assay: qHTS assay to identify small molecule antagonists of the vitamin D receptor (VDR) signaling pathway (AID 743223; active = well fitted inhibition curve with a large enough effect in the signal ratio in the repeat runs, not every such curve was filed as active; the % refers to the signal ratio)
In short: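 VDR-bla cells were plated, incubated 4 h at 37C, then given compound and 1alpha,25-dihydroxyvitamin D3 (3 nM final). After 16 h at 37C, LiveBLAzer B/G FRET substrate was added for 2 h at room temperature and fluorescence read.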

[16] = qHTS assay to identify small molecule agonists of the NFkB signaling pathway - cell viability counter screen (AID 1159515; calls by dose curve; also: series mostly up to about 61 µM; nearly all actives have a fitted effect of over 55% in size)
In short: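 Multiplexed viability readout: after the 5 hr compound exposure and 1.5 hr FRET substrate step, CellTiter-Glo reagent went into the same NFkB-bla ME-180 wells; ATP luminescence was measured after 30 min at room temperature.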

[17] = molecular target: Bile acid receptor (Homo sapiens) (UniProt Q96RI1); assay: qHTS assay to identify small molecule antagonists of the farnesoid-X-receptor (FXR) signaling pathway (AID 743217; active = well fitted inhibition curve with a large enough effect in the signal ratio in the repeat runs, not every such curve was filed as active; the % refers to the signal ratio)
In short: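 Antagonist mode against 50 uM (final) chenodeoxycholic acid stimulation in FXR-bla HEK 293T cells, 16 h at 37 °C. Inhibition detected as reduced beta-lactamase activity via LiveBLAzer B/G FRET fluorescence after 2 h at room temperature.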

[18] = molecular target: Bile acid receptor (Homo sapiens) (UniProt Q96RI1); assay: qHTS assay to identify small molecule agonists of the farnesoid-X-receptor (FXR) signaling pathway (AID 743220; active = well fitted activation curve with a large enough effect in the signal ratio in the repeat runs, not every such curve was filed as active; the % refers to the signal ratio)
In short: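 Beta-lactamase reporter under UAS control in GeneBLAzer FXR HEK 293T cells (5000/well) measured with LiveBLAzer FRET substrate after 2 h at room temperature. Compound exposure lasted 16 h at 37C.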

[19] = molecular target: Vitamin D3 receptor (Homo sapiens) (UniProt P11473); assay: qHTS assay to identify small molecule agonists of the vitamin D receptor (VDR) signaling pathway (AID 743222; calls by dose curve)
In short: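 Quantitative HTS agonist-mode screen: compounds in DMSO were pin-transferred onto VDR-bla cells and incubated 16 h at 37C, 5% CO2. Reporter activity was detected with LiveBLAzer B/G FRET substrate after 2 h at room temperature.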

[20] = qHTS assay to identify small molecule antagonists of the farnesoid-X-receptor (FXR) signaling pathway - cell viability counter screen (AID 743221; active = well fitted cell-killing curve with a large enough effect in the repeat runs, not every such curve was filed as active; also: nearly all actives have a fitted effect of over 50% in size)
In short: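 FXR-UAS-bla HEK 293T cells were treated with test compounds plus chenodeoxycholic acid (50 uM final) for 16 h at 37 C. Cell viability in the same wells was then read as CellTiter-Glo luminescence after 30 min at room temperature.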

Peroxisome proliferator-activated receptor delta (Homo sapiens), sequence (Q03181 whole entry, looked up): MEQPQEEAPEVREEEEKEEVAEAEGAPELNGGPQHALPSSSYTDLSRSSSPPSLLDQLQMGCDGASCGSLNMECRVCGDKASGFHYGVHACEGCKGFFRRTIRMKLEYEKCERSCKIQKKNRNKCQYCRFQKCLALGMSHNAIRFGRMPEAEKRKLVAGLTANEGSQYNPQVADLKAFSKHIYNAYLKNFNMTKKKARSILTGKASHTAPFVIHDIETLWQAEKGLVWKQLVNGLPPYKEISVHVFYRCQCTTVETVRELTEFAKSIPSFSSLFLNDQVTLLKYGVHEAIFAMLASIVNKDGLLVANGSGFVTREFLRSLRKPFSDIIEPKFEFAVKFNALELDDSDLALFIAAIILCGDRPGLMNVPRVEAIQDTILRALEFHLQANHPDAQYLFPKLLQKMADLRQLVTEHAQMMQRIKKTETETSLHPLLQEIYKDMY
Bile acid receptor (Homo sapiens), sequence (Q96RI1 whole entry, looked up): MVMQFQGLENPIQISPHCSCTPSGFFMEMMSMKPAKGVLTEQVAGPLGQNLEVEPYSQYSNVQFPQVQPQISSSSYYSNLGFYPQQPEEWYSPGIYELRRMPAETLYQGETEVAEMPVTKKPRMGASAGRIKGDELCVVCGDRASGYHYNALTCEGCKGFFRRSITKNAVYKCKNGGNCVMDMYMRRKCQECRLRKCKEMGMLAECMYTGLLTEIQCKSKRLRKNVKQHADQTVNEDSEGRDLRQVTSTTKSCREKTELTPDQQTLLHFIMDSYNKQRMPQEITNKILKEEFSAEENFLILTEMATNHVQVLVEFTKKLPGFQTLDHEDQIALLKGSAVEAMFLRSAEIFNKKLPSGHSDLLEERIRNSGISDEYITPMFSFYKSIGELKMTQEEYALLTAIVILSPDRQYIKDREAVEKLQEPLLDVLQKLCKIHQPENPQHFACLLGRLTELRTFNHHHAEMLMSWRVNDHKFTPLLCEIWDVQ
Vitamin D3 receptor (Homo sapiens), sequence (P11473 whole entry, looked up): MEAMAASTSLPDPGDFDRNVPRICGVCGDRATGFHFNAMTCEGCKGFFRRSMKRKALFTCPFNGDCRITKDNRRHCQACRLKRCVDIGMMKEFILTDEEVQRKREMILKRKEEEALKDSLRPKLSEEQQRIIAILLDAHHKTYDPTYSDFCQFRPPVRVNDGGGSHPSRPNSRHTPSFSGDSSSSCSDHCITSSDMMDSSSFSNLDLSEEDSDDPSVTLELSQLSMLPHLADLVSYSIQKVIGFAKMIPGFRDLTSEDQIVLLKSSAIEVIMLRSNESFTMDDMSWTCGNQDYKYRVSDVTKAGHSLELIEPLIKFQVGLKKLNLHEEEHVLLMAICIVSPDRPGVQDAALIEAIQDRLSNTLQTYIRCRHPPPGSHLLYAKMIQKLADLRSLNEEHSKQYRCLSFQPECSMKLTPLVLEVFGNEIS

Structure (SMILES) | Potency [1] | Potency [2] | outcome [3] | Potency [4] | Potency [5] | Potency [6] | outcome [7] | outcome [8] | Potency [9] | Potency [10] | Potency [11] | Potency [12] | Potency [13] | outcome [14] | Potency [15] | outcome [16] | outcome [17] | outcome [18] | Potency [19] | Potency [20]
C=C(C)C(=O)OCCC[Si](OC)(OC)OC | inactive | inactive | inactive | inactive | inactive | inactive | inactive | inactive | inactive | inactive | inactive | inactive | inactive | – | – | – | – | – | – | –
S=c1nc[nH]c2nc[nH]c12 | 23.9 µM (active) | – | inactive | inactive | 15.1 µM (active) and 10.6 µM (active) | 4.25 µM (active) | inactive | inactive | – | inactive | – | inactive | inactive | inactive | inactive | inactive | – | – | – | –
CCC(C)C=O (stereo not drawn) | inactive | inactive | inactive | inactive | inactive | – | inactive | inactive | inactive | inactive | inactive | inactive | inactive | – | – | – | inactive | inactive | inactive | –
ClC1=C(Cl)C(Cl)(Cl)C(Cl)=C1Cl | – | inactive | inactive | inactive | inactive | inactive | inactive | – | 27.7 µM (active) and 49 µM (active) | 7.74 µM (active) and 6.11 µM (active) | – | inactive | inactive | – | inactive | inactive | – | – | inactive | –
NS(=O)(=O)c1cc2c(cc1Cl)NC=NS2(=O)=O | inactive | inactive | inactive | inactive | inactive | inactive | inactive | inactive | inactive | inactive | – | inactive | inactive | inactive | inactive | – | – | – | inactive | –
O=[N+]([O-])C(CO)(CO)CO | inactive | inactive | inactive | inactive | inactive | inactive | inactive | inactive | inactive | inactive | inactive | inactive | inactive | inactive | inactive | – | – | – | inactive | –
CC1CC(OC(=O)c2ccccc2O)CC(C)(C)C1 (stereo not drawn) | inactive | inactive | inactive | inactive | 34.3 µM (active) and inactive | inactive | inactive | inactive | inactive | inactive | – | inactive | – | – | – | inactive | – | – | – | inactive
OC1CCCC1 | inactive | inactive | inactive | inactive | inactive | inactive | inactive | – | inactive | inactive | inactive | inactive | inactive | – | inactive | inactive | – | – | inactive | inactive
C/C=C(C)/C=C/C=C(C)C | inactive | inactive | – | – | inactive | – | inactive | inactive | inactive | inactive | – | inactive | – | – | inactive | inactive | – | – | inactive | inactive
CC(C)NCC(O)COc1cccc2ccccc12 (stereo not drawn) | – | 49.5 µM (active) and 21.9 µM (active) | – | inactive | inactive | inactive | inactive | inactive | inactive | inactive | – | inactive | – | – | inactive | – | inactive | inactive | inactive | inactive
CCCCNC(N)=O | inactive | inactive | inactive | inactive | inactive | inactive | inactive | inactive | inactive | inactive | inactive | inactive | inactive | inactive | inactive | – | inactive | inactive | inactive | inactive
CC(C)n1c(/C=C/[C@@H](O)C[C@@H](O)CC(=O)O)c(-c2ccc(F)cc2)c2ccccc21 | – | – | – | inactive | inactive | inactive | inactive | inactive | inactive | – | 486 nM (active) and 168 nM (active) | inactive | inactive | – | – | inactive | – | – | – | –
COC(=O)Nc1nc2ccc(Sc3ccccc3)cc2[nH]1 | – | inactive | – | inactive | inactive | inactive | inactive | inactive | inactive | 26.6 µM (active) | – | inactive | inactive | – | – | – | – | – | inactive | –
COC(=O)c1ccccc1O | – | inactive | inactive | inactive | inactive | inactive | inactive | inactive | inactive | inactive | – | inactive | inactive | – | inactive | – | – | – | inactive | inactive
CC(=O)CCc1ccccc1 | inactive | inactive | – | inactive | inactive | – | inactive | inactive | inactive | inactive | inactive | inactive | inactive | – | inactive | – | – | – | inactive | –
Cc1ccc(C(=O)O)o1 | – | inactive | inactive | – | inactive | inactive | inactive | inactive | inactive | inactive | – | inactive | inactive | – | inactive | inactive | – | – | inactive | inactive
C=C(C)C(=O)OCC(CC)(COC(=O)C(=C)C)COC(=O)C(=C)C | inactive | inactive | inactive | inactive | inactive | inactive | inactive | – | inactive | inactive | inactive | inactive | inactive | – | – | – | inactive | inactive | – | inactive
Oc1ccc2ccccc2c1N=Nc1ccccc1 | – | inactive | – | inactive | inactive | inactive | inactive | – | inactive | inactive | – | inactive | – | – | – | inactive | inactive | inactive | – | inactive
CCCCCCCCCCC=CC1CC(=O)OC1=O (stereo not drawn) | – | inactive | – | inactive | inactive | inactive | inactive | inactive | inactive | inactive | 54.8 µM (active) and inactive | inactive | inactive | – | inactive | – | inactive | inactive | inactive | –

From PubChem BioAssay (Tox21)
